Assay results as given in ChEMBL document CHEMBL4513216, “Probing the Open Global Health Chemical Diversity Library for Multistage-Active Starting Points for Next-Generation Antimalarials” (ACS Infect Dis, 2020).
Hit rate of the full screen: of about 68,000 compounds, about 2,700 (4%) showed an effect of 50% or more. Many of the other results were omitted from the sample, so strong results are more common in it than they were.

What follows are compounds tested on Plasmodium berghei (assay: Screen against P. berghei liver stage (PbLuc), transformed with Luciferase, at 2uM). Conditions: tested at 2 uM.
Type: functional, HepG2

Structure (SMILES)	INHIBITION
O=C(c1ccc(-c2nc[nH]n2)cc1)N1CCOC(C(F)(F)F)C1 (centres undefined)	50.91%
CCc1nccn1C1CCCN(C(=O)c2ccc3c(c2)OCCO3)C1 (centres undefined)	-14.17%
Cc1cc(-c2c(C)c(-c3cnn(C)c3)nc(N)c2C#N)oc1C	23.43%
CN(CCc1cccc2ccccc12)Cc1nc(N)nc(N(C)C)n1	-3.1%
CCn1cc2c(n1)CN(Cc1ccncc1)CC2COCC1CC1 (centres undefined)	14.94%
Cn1cc(CN(CC2(O)CCNC2)C2CCCCC2)cn1 (centres undefined)	60.64%
CCn1nc(C)c2nc(C(C)C)nc(NCc3ccccn3)c21	-11.34%
CN1CCN(C(=O)Cc2cccc(F)c2)Cc2cccnc21	26.09%
CC(Cn1cncn1)NC(=O)Nc1ccc(COC2CCCC2)cc1 (centres undefined)	1.01%
CC(O)(CN1CCN(CCO)CC1)c1cccc(C(F)(F)F)c1 (centres undefined)	-27.62%
CS(=O)(=O)Cc1cc(Cl)c2c(c1)OCCCO2	45.82%
CCn1ccnc1CN1CCCC1c1c(C)nn(C)c1OC (centres undefined)	-69.19%
O=C(NCCC1=CCCCC1)c1ccc(-n2cccc2)nc1	46.17%
Cc1nc(CN2C[C@@H]3CCCO[C@@H]3[C@H](N(C)C(C)C)C2)cs1	-20.01%
Cc1ccc(CN2CCC[C@@H]3CN(C(=O)c4ccco4)C[C@@H]32)o1	50.17%
COc1ccc2[nH]cc(C(=O)CNc3nc(C)cs3)c2c1	20.71%
CCCn1nnnc1CN(C)C(C)c1ccc(C)cc1 (centres undefined)	67.28%
Cc1nc2n(n1)CC(NCc1cc(Cl)c3c(c1)OCCCO3)CC2 (centres undefined)	3.86%
Cc1ccc(S(=O)(=O)NC[C@H]2OC[C@@H](NCc3ccccc3)[C@@H]2O)cc1	75.87%
O=C(NC[C@H]1OC[C@@H]2CN(Cc3ccco3)CC[C@@H]21)c1cccnc1	-36.8%
Cc1nonc1CN(C)Cc1nc(-c2cccc(F)c2F)oc1C	-25.82%
COc1cc(CCC(=O)NC(C)C(=O)O)ccc1OCC(F)(F)F (centres undefined)	-16.42%
CCC(C)NC(=O)c1nnn(-c2cccc3c2CCN(C)C3)c1C (centres undefined)	-46.36%
CC(=O)NCC(=O)N1CCCC2(CCC(=O)N(CCc3c[nH]cn3)C2)C1 (centres undefined)	-53.74%
CCN1C[C@H]2[C@@H](C1)N(C(=O)Cc1ccsc1)CC[C@H]2OC	48.52%
CCOC(=O)c1n[nH]cc1CN1CCCC(N(C)Cc2ccccc2)C1 (centres undefined)	52.3%
Cc1ccc(CC(=O)N2CCCCC2c2nc(C)cs2)cn1 (centres undefined)	-39.92%

Structure (SMILES)	INHIBITION
Cc1nc(C)n(CC2CCCN(CCOc3ccc(F)cc3)C2)n1 (centres undefined)	-23.18%
CCCN(CC)C(=O)c1ncn2c1CN(C)S(=O)(=O)c1ccccc1-2	15.9%
N[C@H]1CN(CCCOc2ccccc2)C[C@@H]1C1CC1	18.64%
CC(=O)N1CCC(C(=O)N2CCOC(CC3CCCCC3)C2)CC1 (centres undefined)	38.49%
Nc1ncccc1C(=O)NCc1cccc(Br)c1	-3.16%
CCOc1cccc(CCNC(=O)Cc2ccccc2O)n1	76.82%
O=C(Cc1cccs1)NCC1(O)CCSCC1	52.85%
CC1CN(S(=O)(=O)c2ccc(C(=O)NCC(F)F)cc2)CCCO1 (centres undefined)	9.21%
CCN1CCc2c(CNC(=O)c3nccn3C)cncc2C1	10.71%
O=C(CN1C=Nc2ccccc2S1(=O)=O)NCCc1cccs1	6.12%
C[C@@H]1CN(CC(C)(C)N2CCOCC2)C[C@@]1(O)C1CC1	-10.59%
Cc1ccn2ncc(C(=O)N3CCCC(c4cc(C)[nH]n4)C3)c2n1 (centres undefined)	18.91%
CN(CC(=O)N1CCC(N(C)c2ccccc2)CC1)c1cnccn1	-35.47%
CC[C@@H]1N(Cc2ccc(F)cc2)CCC[C@]12CCC(=O)N2C	25.46%
Cc1nc(-c2ccoc2)n(CC(=O)NCC(C)C)c1C	19.53%
c1cnn(CC2CCCN2c2ncnc3ccsc23)c1 (centres undefined)	-16.42%
CNC(=O)C1(c2cnccn2)CCCN1C(=O)Cc1ccsc1 (centres undefined)	36.82%
Cc1nn(CCC#N)c(C)c1CCC(=O)N(C(C)C)C1CC1	52.6%
O=C(O)CSc1nnc(-c2cn[nH]c2)n1-c1ccccc1Cl	37.77%
COc1ccc(OC)c(C(C)NC(=O)Nc2nnc(C)s2)c1 (centres undefined)	-10.7%
NC(=O)C(NC(=O)COC1CCCC1)c1ccccc1 (centres undefined)	-6.27%
CN(C)c1ncncc1NC(=O)Cc1c[nH]c2ccc(F)cc12	10.04%
Cc1nc(O)cc(CCNC(=O)CN2CCCCCC2)n1	4.12%
O=C1CCC2(CCCN(C(=O)Cc3cccnc3)C2)N1 (centres undefined)	29.3%
COc1cccc(NC(=O)NCC(Cc2cnn(C)c2)C(N)=O)c1 (centres undefined)	55.25%
O=C(CC1COCCN1C(=O)c1cscn1)c1ccccc1 (centres undefined)	5.43%
c1ccc(CO[C@@H]2CO[C@@]3(CCN(Cc4ccccn4)C3)C2)nc1	40.25%
